# Experimental data published in PubChem BioAssay (NCATS).
# Where “and” joins values, the source holds several entries; their conditions need not be identical. Equal entries are not always repeated. Inconclusive results are not listed. Entries that show only a call come without a potency. A number with no mark means an inactive call. Calls of active or inactive are those of the source. The call rests on the fitted dose curve; in most records, active means well fitted curve in the direction sought with a large enough effect; inconclusive means small, poorly fitted or top-dose-only effect, or another doubt; inactive means no such curve, though single readings can be large; an effect the other way counts as inactive or inconclusive.
# Experiments:
# [1] = biological target: Calcium and integrin-binding protein 1 (Homo sapiens) (UniProt Q99828); experiment: Primary qHTS for Identification of Calcium Integrin Binding Protein 1 (CIB1) Competitor (AID 1508620);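 further: GST tagged CIB1 binding a fluorescein labelled alphaIIb integrin peptide tracer; top concentration of the series differs between compounds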
# How it was run: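 CIB1-GST (1 uM final) and compound incubated 15 min at room temperature before adding FITC-alphaIIb peptide tracer (100 nM final). Competition for binding read by fluorescence polarization (ex 480, em 540) after another 15 min at room temperature.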
# [2] = Primary qHTS for inhibitors of nuclear receptor binding SET domain protein 2 (NSD2) in an isogenic RCH-ACV NSD2 p.E1099K mutant (9B) (AID 1645876); further: nearly all actives have a fitted effect of over 70% in size; further: potency means the concentration at half of the fitted maximal effect
# [3] = Primary qHTS for inhibitors of nuclear receptor binding SET domain protein 2 (NSD2) in an RCH-ACV wild type WT cells (2C) (AID 1645877); further: nearly all actives have a fitted effect of over 70% in size; further: potency means the concentration at half of the fitted maximal effect
# Chain of Calcium and integrin-binding protein 1 (Homo sapiens) (Q99828 whole entry, looked up): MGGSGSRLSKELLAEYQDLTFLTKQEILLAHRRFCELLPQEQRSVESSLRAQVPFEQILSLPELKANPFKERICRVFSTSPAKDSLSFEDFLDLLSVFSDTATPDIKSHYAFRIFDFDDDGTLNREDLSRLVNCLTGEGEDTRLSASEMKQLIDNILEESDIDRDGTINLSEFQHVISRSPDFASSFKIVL
Compound,"activity change, negative = inhibition [1]","activity change, negative = viability loss [2]","activity change, negative = cell killing [3]",Potency [1],Potency [2],Potency [3]
COC1CC(O[C@H]2CC[C@@]3(C)C(=CC[C@]4(O)C3[C@H](OC(C)=O)[C@@H](OC(=O)c3ccccc3)[C@]3(C)[C@@H](C(C)=O)CC[C@@]34O)C2)OC(C)C1OC1CC(OC)C(OC2CC(OC)C(OC3OC(C)C(OC4OC(CO)C(O)C(O)C4O)C(OC)C3O)C(C)O2)C(C)O1 (stereo partly specified),-4.32% [at 12.4 µM],-11.2% [at 9.23 µM],-8.43% [at 9.23 µM],–,–,–
COc1c2c(c(C)c3c1C(=O)OC3)OC1(C)CC(O)C(C(C)(C)O)C(C)(CCC(=O)O)C1C2 (stereo unspecified),–,–,–,inactive,inactive,inactive
CC(=O)OC[C@]12[C@H](OC(C)=O)C(=O)[C@@H]3[C@@H](OC(C)=O)[C@@]14O[C@@]3(C)COC(=O)c1cccnc1[C@@H](C)[C@H](C)C(=O)O[C@@H]([C@H](O)[C@@H]2OC(C)=O)[C@]4(C)O,–,–,–,inactive,inactive,inactive
O=C1OCC(c2ccccc2)=C1Cc1ccccc1,–,–,–,inactive,inactive,inactive
C=C1[C@@H]2CC[C@@H]3[C@@](CCC4C(C(=O)O)(C(=O)O)C[C@@H](O[C@@H]5O[C@H](CO)[C@@H](O)[C@H](O)[C@H]5OC(=O)CC(C)C)C[C@]43C)(C2)[C@H]1O (stereo partly specified),–,–,–,inactive,inactive,inactive
CC1(C)CC[C@@]2(C(=O)O[C@@H]3O[C@H](CO)[C@@H](O)[C@H](O)[C@H]3O)C(C1)C1=CCC3[C@@]4(C)CC[C@@H](O[C@@H]5O[C@H](C(=O)O)[C@@H](O[C@@H]6OC[C@@H](O)[C@H](O)[C@H]6O)[C@H](O[C@@H]6OC[C@](O)(CO)[C@H]6O)[C@H]5O)C(C)(C)C4CC[C@@]3(C)[C@]1(C)C[C@H]2O (stereo partly specified),–,-47.8% [at 9.23 µM],-88.4% [at 9.23 µM],inactive,–,–
c1cc(Nc2cc(C3CC3)[nH]n2)nc(Nc2ccc3nc[nH]c3c2)n1,–,–,–,inactive,417 nM (active),468 nM (active)
CC/C=C\C/C=C\C/C=C\CCCCCCCC(=O)OCC(O)COC1OC(CO)C(O)C(O)C1O (stereo unspecified),–,–,–,inactive,inactive,inactive
C=C[C@H]1[C@H](O[C@@H]2O[C@H](CO)[C@@H](O)[C@H](O)[C@H]2O)OC=C(C(=O)OC)[C@H]1CC(=O)O,–,–,–,inactive,inactive,inactive
N[C@@]1(C(=O)O)CC[C@H]2[C@H](C(=O)O)[C@H]21,–,–,–,inactive,inactive,inactive
CC1(C(=O)O)CCCC2(C)C3=CCC4CC3(CCC12)CC4CO (stereo unspecified),–,–,–,inactive,inactive,inactive
COc1cc(O)cc(C)c1C(=O)OC1C(CO)OC(OC2C(O)C(O)C(O)C(O)C2O)C(O)C1O (stereo unspecified),–,–,–,inactive,inactive,inactive
CC(=O)OC[C@H]1O[C@H](O[C@]2(CO)O[C@H](CO)[C@@H](OC(=O)/C=C/c3ccccc3)[C@@H]2O)[C@H](O)[C@@H](O)[C@@H]1O,–,–,–,inactive,inactive,inactive
CCC1C(=O)OC23C=C[C@@H]4C(C(=O)O)=CO[C@H](O[C@@H]12)[C@@H]43 (stereo partly specified),–,–,–,inactive,25800 nM (active),18300 nM (active)
C[C@H](Nc1ncnc2nc[nH]c12)c1cc2ccc(F)cc2nc1-c1ccccn1,–,–,–,inactive,833 nM (active),1180 nM (active)
C=C1C[C@]23C[C@H]1CC[C@H]2[C@@]12CC[C@H](O)[C@@](C)(C(=O)O1)[C@H]2[C@@H]3C(=O)O,–,–,–,inactive,inactive,inactive
CC1=CC2/C=C(\C)CC[C@@H](O)[C@@H](O)[C@@H]3O[C@@H]3C(=O)[C@]23C(=O)N[C@@H](CC(C)C)[C@@H]3[C@@H]1C (stereo partly specified),–,–,–,inactive,inactive,inactive
C[C@H](C/C=C/C(C)(C)O)[C@H]1CC[C@@]2(C)[C@@H]3[C@@H](O[C@@H]4O[C@H](CO)[C@@H](O)[C@H](O)[C@H]4O)C=C4C(CC[C@H](O)C4(C)C)[C@]3(C=O)CC[C@]12C (stereo partly specified),–,–,–,inactive,inactive,inactive
C=C1CCCC2(C)CC3(OC)OC(=O)C(C)=C3CC12 (stereo unspecified),–,–,–,inactive,inactive,inactive
CC(C)c1cc(C(=O)N2CC[C@@H](NC(=O)C3CC3)C2)n[nH]1,–,–,–,inactive,inactive,inactive
CCOC(=O)C(CCc1ccccc1)NC(C)C(=O)N1C(=O)N(C)CC1C(=O)O (stereo unspecified),–,–,–,inactive,inactive,inactive
CC1=C(CO)C(=O)O[C@@H]([C@@H](C)[C@H]2CC[C@H]3[C@@H]4C[C@H]5O[C@]56[C@@H](O)C=CC(=O)[C@]6(C)[C@H]4CC[C@]23C)C1,–,–,–,inactive,448 nM (active) and 263 nM (active),709 nM (active) and 263 nM (active)
COc1cc(O)c2c(c1)C1=C[C@H](O)[C@@H](O)C[C@]1(C)OC2=O,–,–,–,inactive,inactive,inactive
CC(C)CC1NC(=O)C2CC3(O)c4ccccc4NC3N2C1=O (stereo unspecified),–,–,–,inactive,inactive,inactive
N=c1nc2n(cc1F)C1OC(CO)C(O)C1O2 (stereo unspecified),–,–,–,inactive,57.8 nM (active),18.3 nM (active)
OC[C@H]1O[C@@H](OCCc2ccc(O)cc2)[C@H](O[C@@H]2OC[C@](O)(CO)[C@H]2O)[C@@H](O)[C@@H]1O,–,–,–,inactive,inactive,inactive

Compound,"activity change, negative = inhibition [1]","activity change, negative = viability loss [2]","activity change, negative = cell killing [3]",Potency [1],Potency [2],Potency [3]
CC(=O)c1ccc2c(c1)C(O)C(C(C)(C)O)O2 (stereo unspecified),–,–,–,inactive,inactive,inactive
COC(=O)c1c(C)cc(OC(=O)c2c(C)cc(OC)cc2OC)cc1O[C@@H]1O[C@H](CO)[C@@H](O)[C@H](O)[C@H]1O,–,–,–,inactive,inactive,inactive
COC1CC(O[C@H]2CC[C@@]3(C)C(CCC4C3[C@H](OC(C)=O)[C@@H](OC(=O)/C=C/c3ccccc3)[C@]3(C)C(C(C)=O)CC[C@]43O)C2)OC(C)C1OC1CC(OC)C(OC2CC(OC)C(OC3OC(C)C(OC4OC(CO)C(O)C(O)C4O)C(OC)C3O)C(C)O2)C(C)O1 (stereo partly specified),3.75% [at 12.4 µM],-23.3% [at 9.23 µM],-29.1% [at 9.23 µM],–,–,–
CC1OC(OC2C(OC3C(O[C@H]4CC[C@@]5(C)C(CC[C@]6(C)C5C(=O)C=C5C7CC(C)(C)CC(O)[C@]7(C)CC[C@]56C)C4(C)C)OC(C(=O)O)C(O)C3O)OCC(O)C2O)C(O)C(O)C1O (stereo partly specified),–,-6.05% [at 9.23 µM],0.842% [at 9.23 µM],inactive,–,–
C=C1CN(Cc2ccc(C(=O)Nc3ccccc3N)cc2)C(=O)c2ccccc21,–,–,–,inactive,230 nM (active),230 nM (active)
CC(O)/C=C/C1(O)C2(C)COC1(C)CC(O)C2 (stereo unspecified),–,–,–,inactive,inactive,inactive
C[C@@H]1CCC2C(C)(C)[C@H](O)CC[C@]2(C)[C@@]12Cc1c(O)cc3c(c1O2)CN([C@@H](CCC(=O)O)C(=O)O)C3=O (stereo partly specified),–,–,–,inactive,inactive,inactive
CC12CCC(OC3OC(CO)C(O)C(OC4OC(CO)C(O)C(O)C4O)C3O)CC1CCC1C2CCC2(C)/C(=C3/COC(=O)C3)CCC12O (stereo unspecified),–,–,–,inactive,inactive,inactive
CC(C)C(C(=O)N(C)C(C)C(N)=O)N(C)C(=O)C1CCCN1C(=O)/C=C/C=C/C(O)C(C)O (stereo unspecified),–,–,–,inactive,inactive,inactive
COc1cc(C2Oc3c(OC)cc(CCCO)cc3C2CO)ccc1O[C@H]1O[C@H](C)[C@@H](O)[C@H](O)[C@@H]1O (stereo partly specified),–,–,–,inactive,inactive,inactive
CC(=O)O[C@H]1C[C@@](O)(C(C)C)C2[C@@H](OC(=O)c3ccc(O)cc3)C[C@@]3(C)O[C@H]3C[C@]21C (stereo partly specified),–,–,–,inactive,inactive,inactive
C=C1C(O)CC2C(C(=O)O)=COC(O[C@@H]3O[C@H](COC(=O)/C=C/c4ccc(O)cc4)[C@@H](O)[C@H](O)[C@H]3O)C12 (stereo partly specified),–,–,–,inactive,inactive,inactive
OC[C@H]1O[C@@H](OCCc2ccccc2)[C@H](O[C@@H]2OC[C@](O)(CO)[C@H]2O)[C@@H](O)[C@@H]1O,–,–,–,inactive,inactive,inactive
C[C@@H]1CC[C@]2(C(=O)O[C@@H]3O[C@H](CO)[C@@H](O)[C@H](O)[C@H]3O)CC[C@]3(C)C(=CCC4[C@@]5(C)C[C@@H](O)[C@H](O)[C@](C)(C(=O)O)C5CC[C@]43C)[C@@H]2[C@]1(C)O (stereo partly specified),–,–,–,inactive,inactive,inactive
COc1cc2c(cc1O)[C@H](c1ccc(O[C@@H]3O[C@H](CO)[C@@H](O)[C@H](O)[C@H]3O)c(OC)c1)[C@@H](CO)[C@](O)(CO)C2,–,–,–,inactive,inactive,inactive
CC1=CC(=O)CC(C)(CO)C1(O)/C=C/C(C)O[C@@H]1O[C@H](CO)[C@@H](O)[C@H](O)[C@H]1O (stereo partly specified),–,–,–,inactive,inactive,inactive
COc1cc(C2c3cc4c(c(O)c3CC(CO)C2C(=O)O)OCO4)cc(OC)c1O (stereo unspecified),–,–,–,inactive,2520 nM (active),2000 nM (active)
O=C(/C=C\c1ccc(O)cc1)N[C@@H](Cc1ccc(O)cc1)C(=O)O,–,–,–,inactive,inactive,inactive
C/C=C/C=C/C(O)=C1\C(O)=C(C)C(=O)[C@@]2(C)OC(=O)[C@@](C)(NC(=O)/C=C/C(=O)O)[C@@H]12,–,–,–,inactive,inactive,inactive
C=C(C)C1CC[C@]2(C(=O)O)CC[C@]3(C(=O)O)[C@H](CCC4[C@@]5(C)CC[C@H](O)C(C)(C)C5CC[C@]43C)C12 (stereo partly specified),–,–,–,inactive,inactive,inactive
CC1=C2C[C@H]3O[C@@]3(C)CCC3O[C@@]3(C)C[C@@]2(O)OC1=O (stereo partly specified),–,–,–,inactive,inactive,inactive
OCc1ccc(O[C@@H]2O[C@H](CO)[C@@H](O)[C@H](O)[C@H]2O)cc1,–,–,–,inactive,inactive,inactive
CC(C)(O)CC(CO)NC(=O)CC(O)CC(=O)Cc1ccccc1 (stereo unspecified),–,–,–,inactive,inactive,inactive
C[C@H]1[C@H](O)O[C@@H]2O[C@@]3(C)CC[C@H]4[C@H](C)CC[C@@H]1[C@@]24OO3,–,–,–,inactive,1180 nM (active),833 nM (active)
CC1(C)CC[C@]2(C(=O)O[C@@H]3O[C@H](CO)[C@@H](O)[C@H](O)[C@H]3O)CC[C@]3(C)C(=CCC4[C@@]5(C)C[C@@H](O)[C@H](O)[C@](C)(C(=O)O)C5CC[C@]43C)C2C1O (stereo partly specified),–,–,–,inactive,inactive,inactive
C/C(=C\CCC(C)CCO)C(=O)O[C@@H]1[C@@H](O)[C@H](OC2OC=C(C(=O)O)C3CCC(C)(O)C23)O[C@H](CO)[C@H]1O (stereo partly specified),–,–,–,inactive,inactive,inactive
